# Assay outcomes as filed in PubChem BioAssay.
# An excerpt weighted towards active compounds, which were near 2.4% of everything screened.
# D2 PAM-1 – potentiates the human D2 dopamine receptor allosterically; DiscoveRx D2 beta-arrestin cells, luminescence, 90 min; 100% = 57 uM dopamine signal; P14416; potentiation, % (test concentration not listed); actives 0.23% (n = 360,000); AID 624464; in the data active = potentiation above about 50%; inconclusive = mostly about 30% to 49%
# Target sequence (P14416 whole entry, looked up): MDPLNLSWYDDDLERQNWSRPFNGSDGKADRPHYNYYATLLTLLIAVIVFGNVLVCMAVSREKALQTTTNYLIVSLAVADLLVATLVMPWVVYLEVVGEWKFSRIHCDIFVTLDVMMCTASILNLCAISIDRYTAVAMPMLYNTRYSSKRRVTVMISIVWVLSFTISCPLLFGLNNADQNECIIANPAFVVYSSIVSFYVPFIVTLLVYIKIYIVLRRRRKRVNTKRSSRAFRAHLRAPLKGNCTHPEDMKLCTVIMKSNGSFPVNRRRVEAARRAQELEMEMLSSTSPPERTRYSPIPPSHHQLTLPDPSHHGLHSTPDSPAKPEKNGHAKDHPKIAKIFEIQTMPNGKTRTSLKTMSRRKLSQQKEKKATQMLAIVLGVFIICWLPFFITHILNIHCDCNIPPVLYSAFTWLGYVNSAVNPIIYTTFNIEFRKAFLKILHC
#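 PathHunter D2 cells, attached overnight at 37 deg C, received compound in DMSO plus dopamine at EC20 (50 nM final) for 90 min at 37 deg C. Beta-arrestin recruitment was read as luminescence after 1 h with detection reagent at ambient temperature.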
# D2 ag-1 – activates the human D2 dopamine receptor; P14416; activation, % (concentration not given with the values); DiscoveRx PathHunter D2 beta-arrestin, luminescence, 90 min; 100% = 57 uM dopamine signal; actives 0.084% (n = 360,000); in the data active = activation above about 40%; inconclusive = between about 15% and that limit
#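 Agonist mode: compounds alone added to overnight-plated D2 PathHunter cells for 90 min at 37 C, with 57 uM final dopamine (EC100) defining full response. Beta-arrestin recruitment detected by chemiluminescent reagent, read after 1 h at ambient temperature.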
# D2 ag-2 – activates the human D2 dopamine receptor. HEK293 T-REx D2 cells, calcium flux agonist mode. activation, % at 2 µM. actives 0.53% (n = 340,000);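 active = activation over 3 SD above normal in the single-dose calcium agonist read, cut at about 30% in these data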
#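 Calcium-flux readout, 1 cycle/sec over 180 s following compound pin transfer, in inducible HEK293 Trex D2 cells (force-coupled); dopamine controls included. Positive calcium responses during this window marked compounds as potential agonists.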
# D2 antag – antagonists of human D2 dopamine receptor | P14416 | HEK293 TREx D2 cells, calcium flux, dopamine EC80 | inhibition, % at 10 µM | actives 2% (n = 340,000) | AID 485344; in the data active = inhibition above about 30%; inactive = below that, where a call was filed
#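 In this primary screen, negative modulation is detected by tracking calcium flux after an EC80 dopamine challenge in inducible HEK293 T-REx D2 cells preexposed to test compound for 180 s.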
# D2 PAM-2 – positive allosteric modulators of human D2 dopamine receptor | potentiation, % at 10 µM | AID 485347 | P14416 | actives 0.34% (n = 340,000) | HEK293 T-REx D2, calcium flux, EC20 dopamine potentiation;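 active = potentiation over 3 SD above the plate norm, cut at about 30% in these data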
#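 Potentiation of an EC20 dopamine calcium response measured kinetically over 180 s, after a preceding 180 s compound-only read flagging agonists. Cells: inducible Hek293 Trex D2 line, 4000/well, cultured overnight at 30 C before dye loading.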
# D3 ag – activates human D3 dopamine receptor beta-arrestin recruitment; shares compounds with D2 ag-2; DiscoveRx D3 beta-arrestin cells, luminescence, 90 min; Potency, µM (doses to about 76.9 µM), hits mostly activators; actives 4% (n = 2,300); also: nearly all actives have a fitted effect of over 70% in size
# D2 ag-3 – D2 receptor agonism, beta-arrestin counterscreen; shares compounds with D2 ag-2; DiscoveRx PathHunter D2 beta-arrestin, luminescence, 90 min; response scale: percent relative to full dopamine signal; Potency, µM (series often up to 76.9 µM), actives largely listed as activators; actives 5.9% (n = 2,300); AID 720507; also: nearly all actives have a fitted effect of over 70% in size
# A number is an active result; n = inactive; u = inconclusive; x = not tested or not shown. Unless noted, calls follow the shape of the dose curve; as a rule, active = well fitted activation curve with a large enough effect; inconclusive = small, poorly fitted or top-dose-only effect; inactive = flat fitted curve, though single readings scatter.
SMILES,D2 PAM-1,D2 ag-1,D2 ag-2,D2 antag,D2 PAM-2,D3 ag,D2 ag-3
O=C(c1ccco1)N1CCN(CCOCCOc2cccc3ccccc23)CC1,n,u,66.2,77.4,n,7.94µM,25.1µM
O=C1N/C(=C/c2cccs2)C(=O)N1Cc1ccccc1F,n,n,n,n,n,x,x
COC(=O)c1scc(-c2ccc(C)cc2)c1S(=O)(=O)N1CCN(c2ccc(OC)cc2)CC1,x,x,n,x,n,x,x
CCOC(=O)C1CCCN(C(=O)Cn2nc(C)c3c(C)n(-c4ccccc4)nc3c2=O)C1 (stereo not given),n,n,n,n,n,n,n
O=C(Cn1c(=O)c2cccn2c2ccc(F)cc21)NCCCN1CCN(c2ccccc2F)CC1,n,u,79,82,n,n,u
CC(C(=O)Nc1cccc([N+](=O)[O-])c1)N1CCN(C/C=C/c2ccccc2)CC1 (stereo not given),n,n,72,47,n,n,u
O=C(Nc1cccc([N+](=O)[O-])c1)Nc1cccc([N+](=O)[O-])c1,n,n,n,n,n,x,x
COc1ccc(C(=O)c2cn(Cc3ccc(F)cc3)c3c(F)cc(F)cc3c2=O)cc1,x,x,n,x,n,x,x
COCCN=c1scc(-c2ccco2)n1/N=C/c1ccc(O)c(O)c1O,88,70,68,77,n,35µM,35µM
CCN(CC)S(=O)(=O)c1ccc(NC(=O)CCc2c(C)nc3cc(-c4ccc(Cl)cc4)nn3c2C)cc1,x,x,n,x,n,x,x
Cc1cccc(NC(=O)COc2coc(CN3CCN(c4ccccc4)CC3)cc2=O)c1C,n,u,43,n,n,n,n
CCCCNC(=O)c1cnc2c(-c3ccc(OCC)c(OCC)c3)c(C)nn2c1-c1ccccc1,x,x,n,x,n,x,x
Cc1cccc(S(=O)(=O)Nc2ccc(-c3cn4ccccc4n3)cc2)c1,n,n,n,n,n,x,x
CCOc1ccc(NC(=O)CCN2CCN(c3ccccc3)CC2)cc1,n,u,98,83,n,u,u
COc1ccc(C)cc1N/C(N)=N/c1nc(C)cc(C)n1,n,n,n,n,n,x,x
Cc1ccc2c(c1)C(O)(CC(=O)/C=C/C=C/c1ccccc1)C(=O)N2 (stereo not given),n,n,48,45,n,n,n
COc1ccccc1N1CCN(CC(=O)Nc2c(C)n[nH]c2C)CC1,n,n,67.2,53.4,n,n,n
CCOC(=O)c1ccc(N2CN(CCc3ccccc3)CNC2=S)cc1,n,n,n,n,n,n,n
CCOC(=O)c1ccc(NC(=O)CN2CCN(c3ccccc3)CC2)cc1,n,u,64.7,61.7,n,u,u
COc1ccc(C2c3ccc4ccccc4c3Oc3ncn(CCCO)c(=N)c32)cc1OC (stereo not given),n,n,x,x,x,n,n
O=C(c1ccc(OCC2CCCO2)cc1)N1CCN(S(=O)(=O)c2cccc(F)c2)CC1 (stereo not given),n,n,n,n,n,n,n
CCCCn1c(N)c(N(CC)C(=O)c2cccc(F)c2)c(=O)[nH]c1=O,n,n,n,n,n,x,x
O=C(CN1CCN(c2ccccn2)CC1)Nc1ccc(OC(F)(F)F)cc1,n,n,n,n,n,x,x
COc1ccc(OC2C(=O)N(c3ccc(C)c(C)c3)C2c2ccc(OC)c(OC)c2)cc1 (stereo not given),n,n,53.9,n,n,n,n
Cc1ccc(OCC(=O)N2CCN(C(=O)c3ccco3)CC2)cc1,n,n,n,n,n,x,x
SMILES,D2 PAM-1,D2 ag-1,D2 ag-2,D2 antag,D2 PAM-2,D3 ag,D2 ag-3
O=C(CSc1ccc2c(c1)OCCO2)Nc1cccnc1Cl,n,n,n,n,n,x,x
CN(C)CCNC(=O)c1ccc(COCC(F)(F)F)cc1,n,n,n,n,x,x,x
COc1ccc(N2CCN(CC(O)COc3c(OC)cccc3OC)CC2)cc1 (stereo not given),n,n,n,n,n,x,x
CN(CCOc1ccccc1Cl)Cc1ccccc1,n,n,n,84.7,n,u,n
OCCN(CCO)Cc1csc2ccccc12,n,n,35.0,n,n,n,n
O=C(Cc1noc2ccccc12)NNC(=S)Nc1ccccc1,n,n,x,x,x,x,x
COc1ccc(Cl)cc1Nc1ccc2cc(S(=O)(=O)N3CCCCC3)ccc2n1,x,x,n,x,n,x,x
O=C(O)c1ccccc1-c1ccccc1C(=O)Nc1ccccc1,n,n,n,n,n,x,x
COc1ccc(NS(=O)(=O)c2ccc3[nH]c(=O)ccc3c2)cc1OC,x,x,n,x,n,x,x
